Tests used:
Format in all cases: functional
[1] = test system: Plasmodium falciparum; test: GSK_TCMDC: Inhibition of Plasmodium falciparum 3D7 in whole red blood cells, using parasite LDH activity as an index of growth. Test compounds present at 2uM
[2] = test system: Plasmodium falciparum; test: GSK_TCMDC: Inhibition of Plasmodium falciparum Dd2 in whole red blood cells, using parasite LDH activity as an index of growth. Test compounds present at 2uM
[3] = test system: HepG2; test: GSK_TCMDC: Percent inhibition of human HepG2 cell line. Test compounds present at 10uM.

Compound `c1ccc(-c2n[nH]cc2Nc2ccnc3ccccc23)nc1` has an Inhibition [1] of 100%, an Inhibition [2] of 98% and an Inhibition [3] of 36%.
Compound `COCCN1CCC(NCC(C)(C)c2nc(-c3ccc(Cl)c(O)c3)c(-c3ccncc3)[nH]2)CC1.Cl` has an Inhibition [1] of 100%, an Inhibition [2] of 47% and an Inhibition [3] of 0%.
For `COc1ccc(C2CC(c3cccs3)=NN2C(=O)c2ccco2)cc1OC` (centres undefined), the Inhibition [1] was 100%, the Inhibition [2] was 97% and the Inhibition [3] was 0%.
For `Cc1cccc2nc(-c3cccc(-c4ccc(NC(=O)C5CC(=O)Nc6ccccc65)cc4)c3)[nH]c12` (centres undefined), the Inhibition [1] was 87%, the Inhibition [2] was 56% and the Inhibition [3] was 15%.
`COc1ccc2nccc([C@@H](O)CN3CCC(NCCOc4cccc(C(F)(F)F)c4Cl)CC3)c2c1.O=C(O)C(=O)O` gave an Inhibition [1] of 100%, an Inhibition [2] of 98% and an Inhibition [3] of 13%.
For `O=C(NCC(c1ccc(C(F)(F)F)cc1)N1CCCC1)c1cc(-c2ccncc2)c(-c2cccc(O)c2)o1.O=C(O)C(F)(F)F` (centres undefined), the Inhibition [1] was 95%, the Inhibition [2] was 53% and the Inhibition [3] was 9%.
Work on `O=C(O)C(F)(F)F.OCC1CCN(Cc2ccc(-c3cccc(-c4nc5ccccc5[nH]4)c3)cc2)CC1` yielded an Inhibition [1] of 100%, an Inhibition [2] of 6% and an Inhibition [3] of 21%.
In the case of `COc1ccccc1CNC(=O)c1cc(Br)cc(N2CCN(c3ccncc3)CC2)c1.O=C(O)C(F)(F)F`, the Inhibition [1] was 95%, the Inhibition [2] was 76% and the Inhibition [3] was 43%.
`CC(C)CNC(=O)c1cncc(-c2ccc(CNCCCc3ccccc3)cc2)c1.O=C(O)C(F)(F)F` gave an Inhibition [1] of 100%, an Inhibition [2] of 73% and an Inhibition [3] of 28%.
`CC(C)c1cc2c(ccc3nc(N)nc(N)c32)[nH]1` showed an Inhibition [1] of 93%, an Inhibition [2] of 4% and an Inhibition [3] of 49%.
With `COc1ccc(NS(=O)(=O)c2cc(NC(=O)Cn3ccccc3=O)ccc2N2CCCCC2)cc1` the Inhibition [1] was 92%, the Inhibition [2] was 83% and the Inhibition [3] was 20%.
`O=C(NCCCCN1CCC(c2nc3ccccc3s2)CC1)c1cc2ccccc2[nH]1` was tested, and the Inhibition [1] was 86%, the Inhibition [2] was 64% and the Inhibition [3] was 43%.
In the case of `CC(=O)OC[C@H]1O[C@@H](C#Cc2ccccc2)[C@H](OC(C)=O)[C@@H](OC(C)=O)[C@@H]1OC(C)=O`, the Inhibition [1] was 95%, the Inhibition [2] was 90% and the Inhibition [3] was 5%.
In the case of `C=CCN1C(=O)C(=Cc2cc(Br)ccc2O)SC1=Nc1ccccc1`, the Inhibition [1] was 96%, the Inhibition [2] was 55% and the Inhibition [3] was 0%.
`CCCCOC(=O)[C@H](CCC)NC(=O)c1ccc(NS(=O)(=O)c2ccc3nc(N)[nH]c(=O)c3c2)cc1` gave an Inhibition [1] of 99%, an Inhibition [2] of 3% and an Inhibition [3] of 66%.
With `COc1ccc2c(CCNc3nc(SC)ncc3C(=O)NCCc3ccc(F)cc3)c[nH]c2c1.O=C(O)C(F)(F)F` the Inhibition [1] was 91%, the Inhibition [2] was 49% and the Inhibition [3] was 3%.
Compound `CC1(C)NC(N)=NC(=N)N1OCc1nc(N)nc(Nc2ccccc2)n1` has an Inhibition [1] of 98%, an Inhibition [2] of 0% and an Inhibition [3] of 3%.
In the case of `CCN1CCC(N(Cc2ccc(-c3ccc(C(F)(F)F)cc3)cc2)C(=O)Cn2c(CCc3cccc(F)c3F)cc(=O)c3ccccc32)C1.O=C(O)C(O)C(O)C(=O)O` (centres undefined), the Inhibition [1] was 93%, the Inhibition [2] was 84% and the Inhibition [3] was 43%.
`CCOc1cc(C(=O)NCc2cccc(C(F)(F)F)c2)ccc1-c1nc2cc(Cl)ccc2[nH]1` gave an Inhibition [1] of 88%, an Inhibition [2] of 31% and an Inhibition [3] of 7%.
In the case of `CCOC(=O)C1=C(C)N=c2sc(=Cc3cc(Cl)ccc3O)c(=O)n2C1c1ccc2c(c1)OCO2` (centres undefined), the Inhibition [1] was 96%, the Inhibition [2] was 91% and the Inhibition [3] was 0%.
`N#Cc1cccc(C(=O)Nc2ccc(-c3nc4ccccc4[nH]3)cc2)c1` was tested, and the Inhibition [1] was 91%, the Inhibition [2] was 38% and the Inhibition [3] was 33%.
`Cc1cccc2nc(-c3ccc(-c4ccc(CN5CCC(N)C5)cc4)s3)[nH]c12.O=C(O)C(F)(F)F` (centres undefined) was tested, and the Inhibition [1] was 100%, the Inhibition [2] was 98% and the Inhibition [3] was 21%.
`CCCOc1ccc(-c2nonc2NC(=O)c2ccccc2OC)cc1OCCC` showed an Inhibition [1] of 98%, an Inhibition [2] of 82% and an Inhibition [3] of 23%.

— ChEMBL document CHEMBL1157539, “Thousands of chemical starting points for antimalarial lead identification” (Nature, 2010)
